Bioassay records (PubChem BioAssay)
VHR inh abs: blocks human VHR1 dual specificity phosphatase. P51452. recombinant VHR phosphatase, pNPP absorbance. inhibition, % at 13.3 µM. hit rate 0.52% among 290,000; in the data active = inhibition above about 50%
Target sequence (P51452 whole entry, looked up): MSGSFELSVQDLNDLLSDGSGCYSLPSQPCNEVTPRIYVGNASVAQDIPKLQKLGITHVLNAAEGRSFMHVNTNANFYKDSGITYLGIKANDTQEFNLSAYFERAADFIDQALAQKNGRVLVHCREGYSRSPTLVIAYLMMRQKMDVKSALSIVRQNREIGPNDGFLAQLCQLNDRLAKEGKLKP
BJeLR viability: BJeLR cell viability loss. BJeLR (HRASV12) viability, CellTiter-Glo ATP luminescence, 48 h. hit rate 0.17% among 300,000. inhibition, % (no concentration beside the values); in the data active = inhibition above about 50%
PrPC surface inh: reduces human prion protein on the cell surface. P04156. cell surface PrPC, TR-FRET read-out. inhibition, % at 13.8 µM. hit rate 0.43% among 370,000; in the data active = inhibition above about 24%; note: 0% = median of the test wells and 100% = reference compound wells
SARS 3CLpro inh: SARS-CoV 3CLpro protease inhibition; P0C6X7; recombinant SARS-CoV 3CLpro, quenched FRET peptide cleavage; inhibition, % at 6 µM; hit rate 0.14% among 290,000; AID 1706; in the data active = inhibition above about 12%
Active calls of the source: *; . = no result given. Hits are enriched below; roughly 1.1% of the tested compounds scored in any of these assays.

SMILES	VHR inh abs	BJeLR viability	PrPC surface inh	SARS 3CLpro inh
CCc1nc2c(OCCC3CCCCC3)cccn2c1N(C)C(=O)c1ccc(OC)cc1	.	.	13	.
CC1CN(c2ccc([N+](=O)[O-])c(NCCOc3ccccc3)c2)CC(C)N1 (stereo unspecified)	52*	9	-17	-9
O=C(NCCN1CCCCC1)Nc1ccc(Cl)cc1	57*	7	-3	-1
CCOc1ccc(C2=Nn3c(nnc3-c3cccnc3)SC2)cc1	57*	-7	-3	3
CC(C)(C)c1ccc(C(=O)NNC(=O)c2cccc(Br)c2)cc1	-7	-11	-3	3
O=C(Nc1ccc(N2CCOCC2)cc1)c1cccc(-n2cnnc2)c1	53*	-8	3	-1
C[C@@H]1CN([C@@H](C)CN(C)C)C(=O)c2cc(NC(=O)Nc3ccccc3)ccc2O[C@@H](C)CCCCO[C@H]1CN(C)S(=O)(=O)c1ccc(F)cc1	.	.	-18	.
CCOC(=O)C(=CNc1ccc(N2CCCCC2)c(S(=O)(=O)Nc2ccccc2OC)c1)C(=O)OCC	.	.	-6	.
O=C1C=CC2=C3c4cc(O)c(O)cc4CC3(O)COC2=C1O (stereo unspecified)	.	.	25*	.
O=C(Nc1ccnn1C1CCN(C2CCC2)CC1)c1ccccc1	19	0	0	5
CN(Cc1ccccc1)C(=O)[C@@H]1CCCN1C(=O)[C@@H]1CCCN1C(=O)c1cccc(Cl)c1	.	.	8	.
COc1ccccc1C(=O)N/C(=C\c1cn(C)c2ccccc12)C(=O)NCCCN1CCOCC1	57*	2	-8	-2
CCOc1ccc(-n2c(COc3ccc(Cl)cc3)nnc2SCC(=O)Nc2ccc(OCc3ccccc3)cc2)cc1	.	.	9	.
O=C(C1=C(O)C(=O)N(CCN2CCOCC2)C1c1cccc(O)c1)c1cc2ccccc2o1 (stereo unspecified)	-4	6	1	6
CC[C@@H](C(=O)[C@@H](C)[C@@H](O)[C@H](C)[C@@H]1O[C@@H]([C@@H](CC)C(=O)O)CC[C@@H]1C)[C@H]1O[C@]2(C=C[C@@H](O)[C@]3(CC[C@@](C)([C@H]4CC[C@](O)(CC)[C@H](C)O4)O3)O2)[C@H](C)C[C@@H]1C	.	.	70*	.
COc1ccc(-n2c(=S)[nH]c3sc(-c4ccccc4)cc3c2=O)c(OC)c1	-1	7	3	1
CCOC(=O)C1(C)CCCN(C(=O)c2ccc3c(c2)OCO3)C1 (stereo unspecified)	.	.	9	.
Cc1nc2nc(SCC(=O)NCc3ccco3)nn2c(C)c1Cc1c(F)cccc1Cl	51*	-8	-3	-4
CC[C@@]1(O)C(=O)OCc2c1cc1n(c2=O)Cc2cc3c(CN(C)C)c(O)ccc3nc2-1	.	85*	-2	.
COc1ccc2nc(C)cc(N3CCN(S(=O)(=O)c4ccccc4F)CC3)c2c1	.	.	-7	.
O=S(=O)(c1cccc(F)c1)N1CCN(c2nc(-c3cccnc3)nc3ccccc23)CC1	.	.	-10	.
COC(=O)[C@@H](Cc1c[nH]c2ccccc12)NC(=O)c1ccc2c(c1)OCO2	53*	3	-6	-4
O=C(NCc1ccccc1)C1Cc2c(-c3ccc4c(c3)OCO4)ccnc2O1 (stereo unspecified)	.	.	8	.
CCCc1cc(=O)oc2c(C)c(OCC(=O)NCCCN3CCOCC3)ccc12	53*	2	-6	-7
CC=CC(C)=CC(C)C(=O)CC(O)CC1CC(=O)NC(=O)C1 (stereo unspecified)	.	.	46*	.
SMILES	VHR inh abs	BJeLR viability	PrPC surface inh	SARS 3CLpro inh
O=C(c1ccc2c3n(nc2c1)-c1ccc(Cl)cc1CO3)N1CCOCC1	0	11	-12	.
O=S1(=O)C=C(Sc2nc3ccccc3s2)c2ccccc21	-15	56*	.	2
CCOC(=O)[C@]12Cc3cc(C)ccc3[C@H]1N(C1CCCCC1)C(=O)c1ccccc12	.	.	38*	.
C=CCc1cccc2cc(C(=O)Nc3ccc(CC(=O)O)cc3)c(=O)oc12	52*	-1	-18	2
CCOC(=O)c1c(C)oc2c1c(C=NCC1CCCO1)c(O)c1ccccc12 (stereo unspecified)	51*	-1	14	5
COc1ccc(CNS(=O)(=O)/C=C/c2ccc(OC)cc2CNC(=O)OC(C)(C)C)cc1	.	.	-2	.
COc1cc(/C=C(/C#N)c2nc(-c3cc4ccccc4oc3=O)cs2)cc([N+](=O)[O-])c1O	101*	.	5	3
COc1cccc(OC)c1C(=O)N1CCN(S(=O)(=O)c2ccccc2)CC1	-12	-1	-5	3
Cc1ccc(NC(=S)NC(C)CCc2ccccc2)cc1C (stereo unspecified)	-14	-13	1	8
CCCN1C(=O)c2n[nH]c(C)c2C1c1ccc(Br)cc1 (stereo unspecified)	.	.	-1	.
CCN1CCc2c(sc(NC(=O)c3cc4ccccc4cc3OC)c2C(N)=O)C1	0	60*	-5	-13
CCC(C)n1c(NC(=O)c2ccccc2)c(C#N)c2nc3ccccc3nc21 (stereo unspecified)	58*	-7	-1	-3
Cc1cccc(OCC(=O)NCCNC(=O)c2ccncc2)c1	60*	5	1	-4
CN1OC[C@@H]2CN(S(=O)(=O)c3cc(Cl)cc(Cl)c3)[C@H](c3ccc(-c4ccc(C#N)cc4)cc3)C[C@@H]21	.	.	-3	.
CS(=O)(=O)Nc1ccc(-c2cnc3cccnn23)cc1	.	.	-14	.
O=C(c1ccc2c3n(nc2c1)-c1ccccc1CO3)N1CCOCC1	15	57*	.	.
O=C1NN(c2cccc(Br)c2)C(=O)/C1=C\c1ccc(O)cc1	53*	-3	7	1
Cc1ccc(NC(=O)[C@H](Cc2c[nH]c3ccccc23)NC(=O)[C@@H]2Cc3ccccc3CN2)c(C)c1	16	65*	-5	-1
CCOC(=O)N1CCN(S(=O)(=O)c2ccc(NC(C)=O)cc2)CC1	52*	4	2	0
COc1ccc(N(C(=O)Cc2cccs2)C(C(=O)NC2CCCC2)c2ccncc2)cc1 (stereo unspecified)	24	7	0	0
CCOP(=O)(OCC)/C(C#N)=C/c1cc(OC)ccc1OC	52*	-8	4	0
CCC(=O)Nc1cc2c(C)cc(=O)oc2cc1C	56*	-15	0	1
CCCCn1c(=O)[nH]c(=O)c2c1nc(CN1C(=O)c3ccccc3S1(=O)=O)n2CCC	24	13	12	1
CC(=O)N/C(=N\c1nc(C)cc(C)n1)Nc1ccc2ccccc2c1	54*	8	1	-3
CC(C)N1CCC1(C)C(=O)Nc1ccc(-n2cccc2)cc1 (stereo unspecified)	.	.	-7	.
SMILES	VHR inh abs	BJeLR viability	PrPC surface inh	SARS 3CLpro inh
Cc1c(C(=O)NCC2COc3ccccc3O2)oc2ccc(S(=O)(=O)N(C)C3CCCCC3)cc12 (stereo unspecified)	52*	-4	-3	-1
COc1ccccc1C(=O)CN1C(=O)NC2(CCCCCC2)C1=O	.	.	-2	.
Cc1cnc(C(=O)OCc2ccc(COC(=O)c3cnc(C)cn3)cc2)cn1	17	0	1	-2
COc1cc(/C=N/NC(=O)c2cccc(C(=O)N/N=C/c3ccc(O)c(OC)c3)n2)ccc1O	.	-3	-1	-3
CCN(CC)S(=O)(=O)c1ccc(N2CCOCC2)c(NC(=O)c2cc3ccccc3o2)c1	.	.	-6	.
COc1ccc(CNCc2cc3c(cc2[N+](=O)[O-])OCO3)cc1	53*	-4	-21	-7
COc1cc(C(=O)N2CCCN(C)CC2)cc(OC)c1C	57*	2	0	0
